This is an account of results in PubChem BioAssay (NCATS).

“And” between values parts separate entries of the source, which are not always exact repeats. Equal entries are not always repeated. Records with an inconclusive call do not appear. Unmarked numbers belong to inactive results. The source made the active and inactive calls. The call rests on the fitted dose curve; in most records, active means well fitted curve in the direction sought with a large enough effect; inconclusive means small, poorly fitted or top-dose-only effect, or another doubt; inactive means no such curve, though single readings can be large; an effect the other way counts as inactive or inconclusive.

One assay deals with CRL-7250. Briefly: Cytotoxic Profiling of Annotated Libraries Using Quantitative High-Throughput Screening (AID 1296008). Further: nearly all actives have a fitted effect of over 60% in size. Further: potency means the concentration at half of the fitted maximal effect. Particulars: Five cell lines viability, CellTiter-Glo ATP luminescence, 48-72 h; max response: stronger effect = lower value. The essentials:
(§1)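 Compounds were pin-transferred onto cells and incubated 48 or 72 hr at 37 degree Celsius, 95% humidity. CellTiter-Glo was added, plates sat 10 min at room temperature, then ATP-coupled luminescence was imaged as the viability read-out.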
(In ATP-based viability assays light output follows the ATP content of the culture.)

A further assay concerns HEK293. The description is as above. Particulars: Five cell lines viability, CellTiter-Glo ATP luminescence, 48-72 h; max response: stronger effect = lower value. The essentials: as §1
The test system of another assay is KB-3-1. Described as above. The note with it: Five cell lines viability, CellTiter-Glo ATP luminescence, 48-72 h; max response: stronger effect = lower value. The essentials:
as §1

The subject of assay [1] is NIH3T3. The assay is described as above. Particulars: Five cell lines viability, CellTiter-Glo ATP luminescence, 48-72 h; max response: stronger effect = lower value. The essentials: as §1
In the next assay the test system is MCC-13. Briefly: qHTS assay to identify novel small-molecules to repurpose for Merkel cell carcinoma treatment (AID 1296009). Further: nearly all actives have a fitted effect of over 60% in size. Further: potency means the concentration at half of the fitted maximal effect. Particulars: MCC and control cell lines, CellTiter-Glo viability, 72 h; series mostly up to 46 µM. The essentials:
(§2)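 Luminescence from CellTiter-Glo, read 10 min after addition at room temperature, reported viability following a 72 hr, 37 degree celsius treatment with NPC or MIPE compounds in titration; values normalized to plate controls.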
In general terms: Quantitative high-throughput screening tests each substance at several concentrations.

Another assay deals with MCC-26. The description is as above. The note with it: MCC and control cell lines, CellTiter-Glo viability, 72 h; series mostly up to 46 µM. The essentials:
as §2

In a further assay the test system is MKL-1. The assay is described as above. Particulars: MCC and control cell lines, CellTiter-Glo viability, 72 h; series mostly up to 46 µM. The procedure, abridged:
as §2

A further assay has as its system MKL-2. Described as above. The note with it: MCC and control cell lines, CellTiter-Glo viability, 72 h; series mostly up to 46 µM. The procedure, abridged:
as §2

The subject of a further assay is UISO. The description is as above. Particulars: MCC and control cell lines, CellTiter-Glo viability, 72 h; series mostly up to 46 µM. The procedure, abridged: as §2
Another assay deals with WaGa. The assay is described as above. The note with it: MCC and control cell lines, CellTiter-Glo viability, 72 h; series mostly up to 46 µM. The essentials:
as §2

The test system of a further assay is CAOV3. The assay can be described thus: Primary qHTS to identify gynecologic anti-cancer compounds using libraries of approved drugs and bioactive compounds (AID 1345084). Further: nearly all actives have a fitted effect of over 55% in size. Particulars: Gynecologic cancer cell panel viability, ATPlite luminescence, 48 h; series mostly up to 57.5 µM. The essentials: (§3)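 Cells, 1,000 per well, plated 16 h, then exposed 48 h at 37 C to compounds. Viability by ATPlite luminescence after 15 min at room temperature.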

The subject of the next assay is CASKI. The assay is described as above. Particulars: Gynecologic cancer cell panel viability, ATPlite luminescence, 48 h; series mostly up to 57.5 µM. The procedure, abridged: as §3
A further assay concerns Es-2. Described as above. The note with it: Gynecologic cancer cell panel viability, ATPlite luminescence, 48 h; series mostly up to 57.5 µM. The procedure, abridged:
as §3

Another assay concerns HeLa. The assay is described as above. The note with it: Gynecologic cancer cell panel viability, ATPlite luminescence, 48 h; series mostly up to 57.5 µM. The procedure, abridged: as §3
Assay [2] concerns HaCat. The assay can be described thus: Cytotoxic Profiling of Annotated Libraries Using Quantitative High-Throughput Screening (AID 1296008). Further: nearly all actives have a fitted effect of over 60% in size. Further: potency means the concentration at half of the fitted maximal effect. The note with it: Five cell lines viability, CellTiter-Glo ATP luminescence, 48-72 h; max response: stronger effect = lower value. The procedure, abridged: as §1
A further assay relates to HEK293T. The assay can be described thus: qHTS assay to identify novel small-molecules to repurpose for Merkel cell carcinoma treatment (AID 1296009). Further: nearly all actives have a fitted effect of over 60% in size. Further: potency means the concentration at half of the fitted maximal effect. Particulars: MCC and control cell lines, CellTiter-Glo viability, 72 h; at 44.8 µM (top of the series). The essentials: as §2
Another assay concerns C33A. Briefly: Primary qHTS to identify gynecologic anti-cancer compounds using libraries of approved drugs and bioactive compounds (AID 1345084). Further: nearly all actives have a fitted effect of over 55% in size. The note with it: Gynecologic cancer cell panel viability, ATPlite luminescence, 48 h; series mostly up to 57.5 µM. The essentials:
as §3

The test system of assay [3] is HACAT. The assay can be described thus: qHTS assay to identify novel small-molecules to repurpose for Merkel cell carcinoma treatment (AID 1296009). Further: nearly all actives have a fitted effect of over 60% in size. Further: potency means the concentration at half of the fitted maximal effect. The note with it: MCC and control cell lines, CellTiter-Glo viability, 72 h; at 44.8 µM (top of the series) unless noted. The procedure, abridged:
as §2

Assay [4] concerns NIH3T3. Described as above. The note with it: MCC and control cell lines, CellTiter-Glo viability, 72 h; at 44.8 µM (top of the series) unless noted. The procedure, abridged:
as §2
On the % scale 0 is the no-effect control and ±100 the full control effect.

`O=C(N[C@H]1N=C(c2ccccc2F)c2cccc3c2N(CC3)C1=O)c1cc2ccccc2[nH]1`: the max response with CRL-7250 was 2.91%; in the assay on HEK293 it was -7.34%; with NIH3T3 [1] it was -0.0973%. Moreover, in the assay on KB-3-1, the outcome was inactive. The Potency entry in the assay on MCC-13, with MCC-26, with MKL-1, in the assay with MKL-2, in the assay with UISO and with WaGa was “inactive” throughout. The Potency entry with CAOV3, in the assay with CASKI, with Es-2 and with HeLa was “inactive” throughout.
On to `CCCC(C)C1(CC)C(=O)N=C(S)NC1=O` (centres undefined), for which the max response in the assay on CRL-7250 was -2.8%; with HaCat [2] it was -26.2%; with NIH3T3 [1], -2.94%. Further, the molecule was called inactive in the assay on HEK293 and in the assay on HEK293T. Besides, the Potency entry with MCC-13, in the assay with MCC-26, in the assay on MKL-1, with MKL-2, in the assay on UISO and in the assay on WaGa was “inactive” throughout. Further, the Potency result in the assay with C33A, in the assay with CASKI, in the assay with Es-2 and in the assay on HeLa was “inactive” throughout.
As to `CN1CCc2cc(Cl)c(O)cc2[C@H]2c3ccccc3CC[C@@H]21`, the max response was -3.76% in the assay with CRL-7250, 18% in the assay on KB-3-1 and -2.57% in the assay with NIH3T3 [1]. The molecule was classed as inactive with HaCat [2] and in the assay on HACAT [3]. The Potency entry with MCC-13, with MCC-26, with MKL-1, in the assay with MKL-2, in the assay with UISO and in the assay with C33A was “inactive” in each case. In addition, the Potency result with CAOV3, in the assay with CASKI, in the assay with Es-2 and in the assay with HeLa was “inactive” in each case.
As to `CCC1(c2cnc[nH]2)Cc2ccccc2C1`, the max response with CRL-7250 is -7.94%; in the assay with HEK293 it was -9.84%; in the assay with KB-3-1 it was -12.7% and -2.33%. Moreover, in the assay with NIH3T3 [1], the result was inactive.
For `CCN1CCCC1CNC(=O)C(O)(c1ccccc1)c1ccccc1` (centres undefined), the max response in the assay on CRL-7250 was -23.4%; in the assay on HaCat [2], -7.18%. Also, the molecule was classed as inactive in the assay with HEK293, in the assay with NIH3T3 [1], in the assay on HEK293T and with NIH3T3 [4]. Moreover, the Potency result in the assay with MCC-13, in the assay with MCC-26, in the assay with MKL-1, in the assay with MKL-2, in the assay on UISO and in the assay on WaGa was “inactive” throughout. Further, the Potency entry with C33A, in the assay on CAOV3, in the assay on CASKI, with Es-2 and in the assay with HeLa was “inactive” each time.
On to `Nc1ccc(Cl)cc1C(=O)c1ccccc1F`, for which the max response in the assay with CRL-7250 was -4.36%; in the assay on HEK293, -6.5%; in the assay on HaCat [2], 0.566%; with NIH3T3 [1], 0.255%. For the same molecule, the Potency entry in the assay on MCC-13, with MCC-26, in the assay with MKL-1, in the assay on MKL-2, in the assay on WaGa and with C33A was “inactive” in each case. Besides, the Potency entry in the assay on CASKI, with Es-2 and in the assay with HeLa was “inactive” throughout.
Consider `C[C@@H]1O[C@@H](O[C@@H]2C=C3CC[C@@H]4[C@H](CC[C@]5(C)[C@@H](c6ccc(=O)oc6)CC[C@]45O)[C@@]3(C)CC2)[C@H](O)[C@H](O)[C@H]1O`, for which the Potency was 13.3 nM (active) in the assay with CRL-7250; 33.5 nM (active) in the assay with HEK293; 42.2 nM (active) with HaCat [2]; 3.3 nM (active) with MCC-13; 9.4 nM (active) in the assay with MKL-1; 8.4 nM (active) in the assay with MKL-2. Further, the Potency was 3.8 nM (active) in the assay on UISO and 2.7 nM (active) in the assay on WaGa.
As to `Sc1ccccc1Cl`, the max response in the assay with CRL-7250 is 1.34%; in the assay on HEK293, -0.79%; in the assay on HaCat [2], -3.98%; with NIH3T3 [1], 2.05%. The Potency entry in the assay with MCC-13, in the assay on MCC-26, in the assay with MKL-1, with MKL-2, with UISO and in the assay on WaGa was “inactive” throughout. The Potency result in the assay with C33A, in the assay with CAOV3, with CASKI, in the assay with Es-2 and in the assay on HeLa was “inactive” in each case.
Regarding `CCC(=O)C(CCN(C)C)(c1ccccc1)c1ccccc1`, the max response with CRL-7250 is -11.9%; in the assay on HEK293 it was -18.5%; with HaCat [2], -17.8%; with NIH3T3 [1], 2.72%. Further, the Potency result in the assay with MCC-13, with MCC-26, in the assay on MKL-1, in the assay with UISO, in the assay with C33A and in the assay with CAOV3 was “inactive” throughout. The Potency result in the assay with CASKI, with Es-2 and with HeLa was “inactive” each time.
